# PubChem BioAssay AID1345085 (National Center for Advancing Translational Sciences (NCATS), 2018)
# Inconclusive results are not listed. Calls of active or inactive are those of the source. The call rests on the fitted dose curve; in most records, active means well fitted cell-killing curve with a large enough effect; inconclusive means small, poorly fitted or top-dose-only effect, or effect the other way; inactive means no such curve, though single readings can be large or run the other way.
# Tested on: PA-1
# Assay: Confirmatory qHTS for gynecologic anti-cancer compounds from libraries of approved drugs and bioactive compounds; further: nearly all actives have a fitted effect of over 55% in size
# Conditions: gynecologic cancer cell panel viability, ATPlite luminescence, 48 h; series mostly up to 57.6 µM
# Procedure, shortened: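 1,000 cells/well; 16 h pre-incubation 37 C, 5% CO2; pin-transferred cpd in DMSO, 11 conc (1:3), 57.5 uM–0.977 nM; 48 h; ATPlite, 15 min RT; luminescence → IC50.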
# Potency means the concentration at half of the fitted maximal effect.
row,SMILES,Potency
1,O=C(CCCCCCC(=O)Nc1ccccc1)NO,1.37 µM (active)
2,CC(C)[C@@H](CS(=O)(=O)C(C)C)N1C(=O)[C@@](C)(CC(=O)O)C[C@H](c2cccc(Cl)c2)[C@H]1c1ccc(Cl)cc1,2.43 µM (active)
3,Cc1ccc(C(=O)Nc2ccc(Oc3cc4cnn(C)c4cc3-c3cn[nH]c3)c(F)c2)c(=O)n1-c1ccc(F)cc1,10.9 µM (active)
4,Cc1cc(C(=O)N2CCN(c3cccc(Cl)c3)CC2)n(-c2ccccc2)n1,3.43 µM (active)
5,Cc1c(NC(=O)OCC2COCCN2)cn2ncnc(Nc3ccc4c(cnn4Cc4cccc(F)c4)c3)c12 (stereo not given),27.3 µM (active)
